This passage reports binding signal results from publication PMC7862700, “An all-to-all approach to the identification of sequence-specific readers for epigenetic DNA modifications on cytosine”.

Holding throughout (test): DAPPL (digital affinity profiling via proximity ligation, sequencing); 10 mM Tris-HCl pH 7.5, 50 mM NaCl, 1 mM DTT, 4% glycerol, room temperature, 30 min; GST-TFs on glutathione beads, 16-mer random dsDNA library, 0.1% formaldehyde crosslink after washing; high values mean tight binding
The target of one experiment is T1, FEV (Homo sapiens, UniProt Q99581 1-238).
T1 sequence: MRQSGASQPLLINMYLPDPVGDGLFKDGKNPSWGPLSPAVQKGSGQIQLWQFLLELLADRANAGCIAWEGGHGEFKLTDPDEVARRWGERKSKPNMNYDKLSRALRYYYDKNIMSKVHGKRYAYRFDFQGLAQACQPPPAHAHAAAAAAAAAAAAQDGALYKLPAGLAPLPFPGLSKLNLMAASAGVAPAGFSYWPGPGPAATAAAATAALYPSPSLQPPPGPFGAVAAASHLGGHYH
The conditions noted are these: protein: recombinant; tags: N-terminal GST; dsDNA, one strand shown. An outline of the steps:
(§1)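 Human transcription factors carrying a GST fusion were produced in yeast, bound to glutathione beads, tagged with DNA barcodes and pooled together with a tag-only sample. Each pool was held with 200 nmole of a random double-stranded 16-mer DNA library in Tris/NaCl/DTT/glycerol buffer for 30 min at room temperature, then washed, crosslinked in 0.1% formaldehyde, proximity-ligated with BsaI/T4 ligase (1 h, 37 °C), PCR-amplified and sequenced on an Illumina NextSeq500. Binding signal is the read frequency of each hexamer for a given factor divided by its frequency in the tag-only sample.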

The target of a further experiment is ETV5 (Homo sapiens, UniProt P41161 1-510). The conditions noted are these: protein: recombinant; tags: N-terminal GST; dsDNA, one strand shown. The essentials:
as §1

For a further experiment, the target named is HSF1 (Homo sapiens, UniProt Q00613 1-529). The conditions noted are these: protein: recombinant; tags: N-terminal GST; chain copies: 3; dsDNA, one strand shown. The essentials:
as §1

In a further experiment the target is T2, SPIC (Homo sapiens, UniProt Q8N5J4 1-248).
T2 sequence: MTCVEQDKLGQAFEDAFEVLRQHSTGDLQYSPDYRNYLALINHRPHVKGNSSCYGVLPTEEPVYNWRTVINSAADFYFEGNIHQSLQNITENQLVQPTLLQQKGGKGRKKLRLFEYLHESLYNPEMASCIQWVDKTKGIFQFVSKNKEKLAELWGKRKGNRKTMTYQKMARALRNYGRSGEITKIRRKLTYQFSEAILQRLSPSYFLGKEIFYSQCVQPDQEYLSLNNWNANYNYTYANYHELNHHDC
The conditions noted are these: protein: recombinant; tags: N-terminal GST; dsDNA, one strand shown. An outline of the steps:
as §1

The target of a further experiment is ELF4 (Homo sapiens, UniProt Q99607 1-663). The conditions noted are these: protein: recombinant; tags: N-terminal GST; dsDNA, one strand shown. The essentials:
as §1

For another experiment, the target named is T3, ELK4 (Homo sapiens, UniProt P28324-2 1-405).
T3 sequence: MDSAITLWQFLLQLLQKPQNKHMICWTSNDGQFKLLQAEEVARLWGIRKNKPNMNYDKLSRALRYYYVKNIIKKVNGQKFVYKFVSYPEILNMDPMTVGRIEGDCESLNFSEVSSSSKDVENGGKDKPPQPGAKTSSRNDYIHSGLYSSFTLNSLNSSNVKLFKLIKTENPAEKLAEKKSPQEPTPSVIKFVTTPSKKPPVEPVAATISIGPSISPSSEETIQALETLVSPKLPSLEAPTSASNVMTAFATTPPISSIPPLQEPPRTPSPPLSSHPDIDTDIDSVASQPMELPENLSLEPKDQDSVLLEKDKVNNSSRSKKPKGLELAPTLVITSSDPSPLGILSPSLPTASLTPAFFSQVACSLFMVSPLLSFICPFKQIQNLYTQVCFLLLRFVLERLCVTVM
The conditions noted are these: protein: recombinant; tags: N-terminal GST; dsDNA, one strand shown. An outline of the steps:
as §1

The next experiment addresses T4, ETV2 (Homo sapiens, UniProt O00321 1-342).
T4 sequence: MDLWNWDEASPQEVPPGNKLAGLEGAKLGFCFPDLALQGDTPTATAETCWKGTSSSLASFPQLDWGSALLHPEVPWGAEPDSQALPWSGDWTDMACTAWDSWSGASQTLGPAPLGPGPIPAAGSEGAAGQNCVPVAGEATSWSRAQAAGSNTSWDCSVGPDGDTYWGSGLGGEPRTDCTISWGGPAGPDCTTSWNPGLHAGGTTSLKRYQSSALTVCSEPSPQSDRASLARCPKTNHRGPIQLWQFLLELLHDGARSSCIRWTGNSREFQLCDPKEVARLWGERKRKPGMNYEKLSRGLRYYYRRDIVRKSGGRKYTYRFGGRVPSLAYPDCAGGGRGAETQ
The conditions noted are these: protein: recombinant; tags: N-terminal GST; dsDNA, one strand shown. The essentials:
as §1

In the next experiment the target is T5, ELF3 (Homo sapiens, UniProt P78545 1-371).
T5 sequence: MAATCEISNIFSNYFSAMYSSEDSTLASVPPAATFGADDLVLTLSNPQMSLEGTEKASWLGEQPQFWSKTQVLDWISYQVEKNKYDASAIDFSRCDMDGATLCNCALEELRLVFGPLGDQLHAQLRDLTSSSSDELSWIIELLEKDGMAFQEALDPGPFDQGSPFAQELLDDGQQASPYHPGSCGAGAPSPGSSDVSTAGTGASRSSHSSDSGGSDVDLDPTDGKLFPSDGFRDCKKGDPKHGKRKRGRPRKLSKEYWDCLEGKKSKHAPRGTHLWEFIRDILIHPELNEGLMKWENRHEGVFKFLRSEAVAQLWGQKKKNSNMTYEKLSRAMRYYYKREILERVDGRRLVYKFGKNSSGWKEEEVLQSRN
The conditions noted are these: protein: recombinant; tags: N-terminal GST; dsDNA, one strand shown. An outline of the steps:
as §1

In the next experiment the target is CRX (Homo sapiens, UniProt O43186 1-299). The conditions noted are these: protein: recombinant; tags: N-terminal GST; dsDNA, one strand shown. The essentials:
as §1

Another experiment deals with ETV1 (Homo sapiens, UniProt P50549 1-477). The conditions noted are these: protein: recombinant; tags: N-terminal GST; dsDNA, one strand shown. The essentials: as §1
Chain of ETV1 (P50549 whole entry): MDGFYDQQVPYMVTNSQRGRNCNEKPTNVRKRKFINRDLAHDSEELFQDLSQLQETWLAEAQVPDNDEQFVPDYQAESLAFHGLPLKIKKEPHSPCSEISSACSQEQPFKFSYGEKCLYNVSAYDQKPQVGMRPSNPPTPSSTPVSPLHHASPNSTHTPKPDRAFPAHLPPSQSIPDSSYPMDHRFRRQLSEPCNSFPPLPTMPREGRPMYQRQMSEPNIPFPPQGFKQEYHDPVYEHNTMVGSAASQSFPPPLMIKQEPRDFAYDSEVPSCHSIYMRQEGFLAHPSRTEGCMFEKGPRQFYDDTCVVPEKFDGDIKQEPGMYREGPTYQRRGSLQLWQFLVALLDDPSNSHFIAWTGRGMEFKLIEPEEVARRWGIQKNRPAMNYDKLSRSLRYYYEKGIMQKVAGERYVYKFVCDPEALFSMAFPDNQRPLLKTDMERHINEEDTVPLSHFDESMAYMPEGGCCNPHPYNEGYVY
In the next experiment the target is T6, ERF (Homo sapiens, UniProt P50548 1-548).
T6 sequence: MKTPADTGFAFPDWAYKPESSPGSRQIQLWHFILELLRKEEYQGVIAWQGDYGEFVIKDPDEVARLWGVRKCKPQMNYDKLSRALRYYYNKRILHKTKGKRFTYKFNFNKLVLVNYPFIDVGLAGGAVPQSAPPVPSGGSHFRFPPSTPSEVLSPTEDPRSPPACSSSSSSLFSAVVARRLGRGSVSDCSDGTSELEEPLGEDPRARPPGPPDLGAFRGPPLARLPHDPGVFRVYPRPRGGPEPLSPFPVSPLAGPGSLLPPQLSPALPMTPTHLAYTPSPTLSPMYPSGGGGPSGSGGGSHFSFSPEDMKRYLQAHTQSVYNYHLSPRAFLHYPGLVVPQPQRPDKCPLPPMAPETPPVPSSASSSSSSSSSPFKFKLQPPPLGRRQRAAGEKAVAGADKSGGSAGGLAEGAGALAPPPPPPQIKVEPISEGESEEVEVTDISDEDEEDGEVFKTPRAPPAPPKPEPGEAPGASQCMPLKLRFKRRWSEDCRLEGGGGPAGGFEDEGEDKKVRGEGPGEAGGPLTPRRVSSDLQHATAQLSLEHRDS
The conditions noted are these: protein: recombinant; tags: N-terminal GST; dsDNA, one strand shown. The essentials: as §1

In a further experiment the target is T7, ETV3L (Homo sapiens, UniProt Q6ZN32 1-361).
T7 sequence: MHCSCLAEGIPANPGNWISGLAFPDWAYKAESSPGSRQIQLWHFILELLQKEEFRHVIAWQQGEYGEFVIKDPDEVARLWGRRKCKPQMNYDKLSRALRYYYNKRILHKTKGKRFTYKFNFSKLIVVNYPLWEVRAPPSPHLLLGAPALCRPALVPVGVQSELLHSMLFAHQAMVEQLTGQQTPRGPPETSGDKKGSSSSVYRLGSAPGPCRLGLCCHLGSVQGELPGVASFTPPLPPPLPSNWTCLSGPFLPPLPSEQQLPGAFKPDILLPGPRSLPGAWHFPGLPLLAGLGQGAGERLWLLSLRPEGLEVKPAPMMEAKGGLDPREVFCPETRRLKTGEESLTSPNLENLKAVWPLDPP
The conditions noted are these: protein: recombinant; tags: N-terminal GST; dsDNA, one strand shown. The essentials:
as §1

Another experiment has as its target T8, ETS2 (Homo sapiens, UniProt P15036 1-469).
T8 sequence: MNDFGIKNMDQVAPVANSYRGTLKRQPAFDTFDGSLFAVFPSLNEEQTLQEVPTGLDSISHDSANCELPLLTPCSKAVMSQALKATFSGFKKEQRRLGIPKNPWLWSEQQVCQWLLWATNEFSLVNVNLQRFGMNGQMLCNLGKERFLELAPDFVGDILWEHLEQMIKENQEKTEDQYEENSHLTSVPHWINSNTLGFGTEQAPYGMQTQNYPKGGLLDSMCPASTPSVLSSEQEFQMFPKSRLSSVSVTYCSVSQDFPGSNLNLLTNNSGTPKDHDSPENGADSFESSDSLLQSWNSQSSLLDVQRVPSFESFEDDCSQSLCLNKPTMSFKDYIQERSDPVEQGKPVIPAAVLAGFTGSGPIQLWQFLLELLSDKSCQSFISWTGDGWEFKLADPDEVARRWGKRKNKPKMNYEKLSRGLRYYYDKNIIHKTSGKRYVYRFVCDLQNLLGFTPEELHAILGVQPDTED
The conditions noted are these: protein: recombinant; tags: N-terminal GST; dsDNA, one strand shown. An outline of the steps:
as §1

Another experiment concerns the target T9, SPDEF (Homo sapiens, UniProt O95238 1-335).
T9 sequence: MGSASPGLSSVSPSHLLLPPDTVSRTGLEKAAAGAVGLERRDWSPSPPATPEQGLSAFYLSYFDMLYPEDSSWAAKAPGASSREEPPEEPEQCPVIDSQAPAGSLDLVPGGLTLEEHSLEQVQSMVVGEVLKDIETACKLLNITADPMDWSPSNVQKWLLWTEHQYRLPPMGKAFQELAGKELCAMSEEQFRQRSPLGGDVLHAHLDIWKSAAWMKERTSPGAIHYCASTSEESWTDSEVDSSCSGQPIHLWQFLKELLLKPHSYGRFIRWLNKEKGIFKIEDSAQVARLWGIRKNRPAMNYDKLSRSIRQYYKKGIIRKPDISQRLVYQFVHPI
The conditions noted are these: protein: recombinant; tags: N-terminal GST; dsDNA, one strand shown. The essentials:
as §1

The target of another experiment is T10, ETV7 (Homo sapiens, UniProt Q9Y603 1-341).
T10 sequence: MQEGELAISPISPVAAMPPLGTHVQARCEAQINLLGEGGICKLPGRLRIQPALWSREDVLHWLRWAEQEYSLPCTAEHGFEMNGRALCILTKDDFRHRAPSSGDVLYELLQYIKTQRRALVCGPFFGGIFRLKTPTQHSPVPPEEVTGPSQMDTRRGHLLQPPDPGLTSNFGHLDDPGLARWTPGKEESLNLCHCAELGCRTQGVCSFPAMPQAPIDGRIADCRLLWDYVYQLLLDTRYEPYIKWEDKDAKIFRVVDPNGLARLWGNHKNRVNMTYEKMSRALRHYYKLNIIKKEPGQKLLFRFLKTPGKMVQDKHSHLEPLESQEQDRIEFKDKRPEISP
The conditions noted are these: protein: recombinant; tags: N-terminal GST; dsDNA, one strand shown. The essentials: as §1

Another experiment addresses T11, ELF5 (Homo sapiens, UniProt Q9UKW6-2 1-255).
T11 sequence: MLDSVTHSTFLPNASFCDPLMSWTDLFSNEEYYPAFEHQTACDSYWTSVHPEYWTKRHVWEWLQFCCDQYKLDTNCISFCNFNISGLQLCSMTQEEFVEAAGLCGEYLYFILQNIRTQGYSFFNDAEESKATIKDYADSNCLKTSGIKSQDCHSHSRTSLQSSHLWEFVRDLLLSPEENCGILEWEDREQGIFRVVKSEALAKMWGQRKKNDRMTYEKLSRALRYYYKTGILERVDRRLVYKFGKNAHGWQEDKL
The conditions noted are these: protein: recombinant; tags: N-terminal GST; dsDNA, one strand shown. An outline of the steps:
as §1

Another experiment deals with T12, ETV3 (Homo sapiens, UniProt P41162-2 1-143).
T12 sequence: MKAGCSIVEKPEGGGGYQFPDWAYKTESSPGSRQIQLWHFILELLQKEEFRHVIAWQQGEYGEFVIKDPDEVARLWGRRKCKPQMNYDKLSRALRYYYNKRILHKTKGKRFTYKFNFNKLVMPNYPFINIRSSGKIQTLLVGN
The conditions noted are these: protein: recombinant; tags: N-terminal GST; dsDNA, one strand shown. The essentials: as §1

In a further experiment the target is ETV6 (Homo sapiens, UniProt P41212 1-452). The conditions noted are these: protein: recombinant; tags: N-terminal GST; dsDNA, one strand shown. An outline of the steps: as §1
Chain of ETV6 (P41212 whole entry): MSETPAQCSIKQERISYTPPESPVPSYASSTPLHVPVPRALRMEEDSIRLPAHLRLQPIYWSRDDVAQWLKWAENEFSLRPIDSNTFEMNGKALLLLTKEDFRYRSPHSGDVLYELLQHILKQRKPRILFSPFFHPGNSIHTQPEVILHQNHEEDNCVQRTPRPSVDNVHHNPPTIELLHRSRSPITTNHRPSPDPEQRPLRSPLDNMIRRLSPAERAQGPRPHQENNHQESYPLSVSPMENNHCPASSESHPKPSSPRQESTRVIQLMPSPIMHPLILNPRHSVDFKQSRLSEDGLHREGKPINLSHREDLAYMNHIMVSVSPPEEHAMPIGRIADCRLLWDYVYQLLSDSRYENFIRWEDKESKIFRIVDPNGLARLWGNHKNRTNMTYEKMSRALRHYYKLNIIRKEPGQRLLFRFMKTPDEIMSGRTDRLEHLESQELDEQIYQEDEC

Chain of CRX (O43186 whole entry): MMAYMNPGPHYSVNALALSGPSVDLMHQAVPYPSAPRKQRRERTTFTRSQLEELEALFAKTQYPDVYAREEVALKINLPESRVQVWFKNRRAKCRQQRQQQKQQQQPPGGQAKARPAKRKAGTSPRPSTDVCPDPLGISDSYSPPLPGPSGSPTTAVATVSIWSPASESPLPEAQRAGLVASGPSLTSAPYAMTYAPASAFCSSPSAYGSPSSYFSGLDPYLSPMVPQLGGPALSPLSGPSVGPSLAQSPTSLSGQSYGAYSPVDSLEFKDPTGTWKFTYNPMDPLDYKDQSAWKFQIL
Chain of ELF4 (Q99607 whole entry): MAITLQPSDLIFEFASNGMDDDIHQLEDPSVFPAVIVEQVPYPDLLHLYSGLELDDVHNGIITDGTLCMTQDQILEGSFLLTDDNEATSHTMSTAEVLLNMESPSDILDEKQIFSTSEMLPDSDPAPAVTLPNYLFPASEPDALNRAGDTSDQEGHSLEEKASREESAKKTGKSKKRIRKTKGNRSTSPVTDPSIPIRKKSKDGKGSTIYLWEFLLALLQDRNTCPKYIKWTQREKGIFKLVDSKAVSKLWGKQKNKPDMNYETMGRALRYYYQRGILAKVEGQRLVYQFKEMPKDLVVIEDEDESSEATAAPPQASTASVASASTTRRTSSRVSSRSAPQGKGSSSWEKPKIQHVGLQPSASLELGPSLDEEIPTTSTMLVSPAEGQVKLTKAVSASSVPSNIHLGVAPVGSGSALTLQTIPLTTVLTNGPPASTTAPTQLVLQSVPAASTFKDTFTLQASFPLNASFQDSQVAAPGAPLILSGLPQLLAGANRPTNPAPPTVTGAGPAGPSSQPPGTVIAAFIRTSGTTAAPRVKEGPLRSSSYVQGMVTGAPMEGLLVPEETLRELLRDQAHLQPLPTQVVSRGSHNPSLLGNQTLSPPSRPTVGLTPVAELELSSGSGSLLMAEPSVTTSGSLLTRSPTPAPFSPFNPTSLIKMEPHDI
Chain of HSF1 (Q00613 whole entry): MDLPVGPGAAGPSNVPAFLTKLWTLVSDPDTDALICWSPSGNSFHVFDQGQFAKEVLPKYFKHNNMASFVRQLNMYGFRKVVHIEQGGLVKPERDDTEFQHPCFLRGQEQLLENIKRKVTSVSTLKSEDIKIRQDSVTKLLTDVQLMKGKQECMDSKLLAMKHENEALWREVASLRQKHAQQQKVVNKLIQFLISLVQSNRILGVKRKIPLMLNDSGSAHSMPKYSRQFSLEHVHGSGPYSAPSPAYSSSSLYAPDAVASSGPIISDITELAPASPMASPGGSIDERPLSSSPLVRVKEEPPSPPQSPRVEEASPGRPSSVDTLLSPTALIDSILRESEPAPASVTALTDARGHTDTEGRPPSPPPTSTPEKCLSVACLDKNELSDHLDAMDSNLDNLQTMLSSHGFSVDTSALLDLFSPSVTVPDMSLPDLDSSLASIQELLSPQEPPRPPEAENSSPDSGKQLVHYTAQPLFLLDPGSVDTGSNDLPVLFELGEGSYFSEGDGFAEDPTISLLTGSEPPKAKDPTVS
Chain of ETV5 (P41161 whole entry): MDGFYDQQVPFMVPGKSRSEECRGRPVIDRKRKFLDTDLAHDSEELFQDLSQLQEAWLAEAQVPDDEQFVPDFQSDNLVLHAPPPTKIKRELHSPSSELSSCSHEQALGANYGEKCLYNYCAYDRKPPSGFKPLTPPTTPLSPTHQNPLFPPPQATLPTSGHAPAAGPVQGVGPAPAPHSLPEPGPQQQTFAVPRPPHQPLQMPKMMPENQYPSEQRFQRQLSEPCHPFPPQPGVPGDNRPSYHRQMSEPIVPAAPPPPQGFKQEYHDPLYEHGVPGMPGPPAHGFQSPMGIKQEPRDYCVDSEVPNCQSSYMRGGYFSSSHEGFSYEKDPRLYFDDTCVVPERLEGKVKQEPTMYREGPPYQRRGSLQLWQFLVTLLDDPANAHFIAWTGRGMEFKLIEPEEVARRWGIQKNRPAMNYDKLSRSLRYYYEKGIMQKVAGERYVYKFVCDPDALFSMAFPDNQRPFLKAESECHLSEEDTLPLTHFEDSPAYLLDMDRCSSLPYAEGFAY

In the case of CATTTG, the binding signal with FEV was 1.21 fold enrichment (6-mer frequency, TF over GST control); in the experiment with ETV5 it was 1.24 fold enrichment (6-mer frequency, TF over GST control); with HSF1, 1.13 fold enrichment (6-mer frequency, TF over GST control); with SPIC it was 1.15 fold enrichment (6-mer frequency, TF over GST control); with ELF4, 1.26 fold enrichment (6-mer frequency, TF over GST control); in the experiment with ELK4, 1.26 fold enrichment (6-mer frequency, TF over GST control). Further, the binding signal with ETV2 is 1.29 fold enrichment (6-mer frequency, TF over GST control); in the experiment with ELF3, 1.49 fold enrichment (6-mer frequency, TF over GST control); with CRX, 1.07 fold enrichment (6-mer frequency, TF over GST control); in the experiment with ETV1, 1.32 fold enrichment (6-mer frequency, TF over GST control); with ERF, 1.4 fold enrichment (6-mer frequency, TF over GST control); with ETV3L it was 1.25 fold enrichment (6-mer frequency, TF over GST control). Further, the binding signal with ETS2 was 1.31 fold enrichment (6-mer frequency, TF over GST control); in the experiment with SPDEF, 1.25 fold enrichment (6-mer frequency, TF over GST control); in the experiment with ETV7, 1.3 fold enrichment (6-mer frequency, TF over GST control); with ELF5, 1.18 fold enrichment (6-mer frequency, TF over GST control); with ETV3 it was 1.25 fold enrichment (6-mer frequency, TF over GST control); with ETV6, 1.21 fold enrichment (6-mer frequency, TF over GST control).
